Where “and” joins values, the source holds several entries; their conditions need not be identical. Equal values may be shown once. More than one record can exist for a structure, and the calls need not agree. Calls of active or inactive are those of the source. Rule for the calls: active = hit-call score of the fitted dose curve at least 0.9, where 1 is the maximum; inactive = score below 0.9.

The assay can be described thus: APR_HepG2_MitoMembPot_72hr: Apredica 72-hour HepG2 Assay for Mitochondrial Membrane Potential (AID 2282917). The note with it: imaging, actives raise or lower the signal. As to the method: APR_HepG2_72hr is a cell-based, multiplexed-readout assay that uses HepG2, a human liver cell line, with measurements taken at 72 hours after chemical dosing in a 384-well plate.APR_HepG2_MitoMembPot_72hr is one of 10 assay component(s) measured or calculated from the APR_HepG2_72hr assay. It is designed to make measurements of dye binding, a form of membrane potential reporter, as detected with fluorescence intensity signals by HCS Fluorescent Imaging technology.Data from the assay component APR_HepG2_MitoMembPot_72hr was analyzed into 1 assay endpoint. This assay endpoint, APR_HepG2_MitoMembPot_72hr, was analyzed with bidirectional fitting relative to DMSO as the negative control and baseline of activity. Using a type of membrane potential reporter, gain or loss-of-signal activity can be used to understand changes in the signaling. Furthermore, this assay endpoint can be referred to as a primary readout, because this assay has produced multiple assay endpoints where this one serves a signaling function. To generalize the intended target to other relatable targets, this assay endpoint is annotated to the cell morphology intended target family, where the subfamily is organelle conformation.
Cells were treated with dimethyl sulfoxide (DMSO) as a solvent control at a final concentration of 0.5% v/v or with compounds in DMSO with a resulting final DMSO concentration of 0.5% v/v. Compound treatment was done at concentrations of 0.39, 0.78, 1.56, 3.12, 6.24, 12.5, 25, 50, 100, and 200 uM in duplicate on each plate. Cells were treated with compounds for 1, 24, or 72 hr. Carbonyl […] m-chloro-phenylhydrazone (CCCP) and taxol were used as positive controls for mitochondrial function and cytoskeletal stability, respectively; DMSO served as the negative control for this experiment. Cells were fixed by the direct addition of 50 uL formaldehyde in Hank's Balanced Salt Solution (HBSS) to a final concentration of 3.7%. After incubation in the fixation medium for 30 min at room temperature (293-298 K), cells were rinsed twice with HBSS and treated with cell permeabilization buffer (16 uL of 0.5% Triton X-100) for 10 min at room temperature (293-298 K) before labeling. For mitochondrial membrane potential and mitochondrial measurements, pre-fixed cells were incubated with 50 uL of MitoTracker Red CMXRos (Invitrogen) at a concentration of 250 nM for 30 min before fixation. In the remaining cases, post-fixed cells were labeled by incubation with a multiplexed mixture of primary antibodies in HBSS for 60 min at room temperature (293-298 K) to detect immunoreactivity of c-Jun (1:500), phospho-histone H3 (1:100), phospho-histone H2A.x (1:200), p53 (1:400), alpha-tubulin (1:200) and Hoechst 33342 (2 ug/mL). Cells were labeled for multiplexed imaging on two separate plates: a) Hoechst 33342, MitoTracker Red, phospho-histone H3, and alpha-tubulin, and b) Hoechst 33342, phospho-histone H2A.x, and c-Jun. A final rinse with HBSS (50 uL) was performed before analysis. The primary and secondary antibodies for the proteins were phospho-histone H3 (rabbit anti-phospho-histone H3 and FITC-donkey anti-rabbit IgG), phospho-histone H2A.x (mouse anti-phospho-histone H2A.x and FITC-donkey anti-mouse IgG), c-Jun (rabbit anti-phospho-c-Jun and Cy3-donkey anti-rabbit IgG), p53 (sheep anti-p53 and Cy5-donkey anti-sheep IgG), alpha-tubulin (mouse anti-alpha-tubulin and Cy5-donkey anti-mouse IgG). These antibodies are available as the CellCiphr HepG2 assay kit (Millipore).Digital images of each well were captured using a Cellomics ArrayScan VTI (Thermo Scientific Cellomics) (0.8 NA objective, 0.63x optical coupler, and XF-93 filter set) at 20x magnification. The images were acquired using the autofocus feature of the ArrayScan instrument, which entails the following steps. First, the camera focuses on channel 1 (Hoechst 33342), where nuclei are identified. Second, a Z offset of 1 um is used for capturing mitochondria (MitoTracker Red). […]
For the compound `COc1nc(C)nc(NC(=O)NS(=O)(=O)c2ccccc2OCCCl)n1`, the result was inactive.

The AC50 is the concentration at which the activity in the assay is half-maximal. For the compound `N#CSCSc1nc2ccccc2s1`, the concentration at half-maximal activity (AC50) is 25.2 µM (active).

As for `CCCN(CCC)C(=O)SCC`, the outcome was inactive.

For `CCCN(CCC)c1c([N+](=O)[O-])cc(C(F)(F)F)c(N)c1[N+](=O)[O-]`, the compound was called inactive.

As to `S=C(S)NCCNC(=S)S.[Mn+2].[S-]C([S-])=NCCN=C([S-])[S-].[Zn+2]`, the call was inactive.

As for `CC1(C)C(C=C(Cl)Cl)C1C(=O)OCc1cccc(Oc2ccccc2)c1` (stereo not given), the call was inactive.

As to `CCCCCOC(=O)COc1cc(N2C(=O)C3=C(CCCC3)C2=O)c(F)cc1Cl`, the result was inactive.

For the compound `CCOC(=O)C(C)Oc1ccc(Oc2nc3ccc(Cl)cc3o2)cc1` (stereo not given), the result was inactive.

Turning to `c1ccc2[nH]c(-c3cscn3)nc2c1`, the compound was classed as inactive.

In the case of `COC(=O)c1ccccc1S(=O)(=O)NC(=O)Nc1nc(OC(F)F)cc(OC(F)F)n1`, the compound was called inactive.

In the case of `S=C([S-])NCCNC(=S)[S-].[Mn+2]`, the compound was classed as inactive.

Consider `CCN(Cc1c(F)cccc1Cl)c1c([N+](=O)[O-])cc(C(F)(F)F)cc1[N+](=O)[O-]`, for which the compound was called inactive.

For the compound `COC(=O)c1ccc(I)cc1S(=O)(=O)NC(=O)Nc1nc(C)nc(OC)n1`, the compound was classed as inactive.

On to `COC(=O)CSc1cc(N=c2sc(=O)n3n2CCCC3)c(F)cc1Cl`, for which the call was inactive.

On to `Oc1ccc(C(c2ccc(O)cc2)C(Cl)(Cl)Cl)cc1`, for which the call was inactive.

Turning to `CC(C)(C)[C@@H](O)[C@@H](Cc1ccc(Cl)cc1)n1cncn1`, the call was inactive.

As to `O=C(O)c1ccccc1`, the compound was called inactive.

Take `c1ccc(Nc2ccccc2)cc1`: the result was inactive.

Consider `CCN(CC)C(=O)c1cccc(C)c1`, for which the compound was called inactive.

Turning to `CC(C)(c1ccc(O)cc1)c1ccc(O)cc1`, the outcome was inactive; the AC50 is 101 µM (active) and 81.5 µM (active) and 107 µM (active).

As to `COC(=O)c1ccc(CNS(C)(=O)=O)cc1S(=O)(=O)NC(=O)Nc1nc(OC)cc(OC)n1`, the outcome was inactive.

With `COC(=O)c1c(Cl)nn(C)c1S(=O)(=O)NC(=O)Nc1nc(OC)cc(OC)n1`, the outcome was inactive.

As for `CCNc1nc(N)nc(Cl)n1`, the result was inactive.

As for `CC(C)CCCCCCc1ccc(O)cc1`, the call was inactive.

Turning to `C[C@]12CC[C@@H]3c4ccc(O)cc4C[C@@H](CCCCCCCCCS(=O)CCCC(F)(F)C(F)(F)F)[C@H]3[C@@H]1CC[C@@H]2O` (stereo not given in full), the half-maximal activity concentration (AC50) was 22 µM (active).

Turning to `CCOC(=O)COc1cc(-n2ncc(C(F)(F)F)c(C)c2=O)c(F)cc1Cl`, the compound was called inactive.

Turning to `Cc1nn(C)c(Oc2ccccc2)c1C=NOCc1ccc(C(=O)OC(C)(C)C)cc1`, the outcome was inactive.

Take `COCCO`: the call was inactive.

Take `CN(C)C(=O)Nc1ccc(Cl)c(Cl)c1`: the half-maximal activity concentration (AC50) is 15.7 µM (active).

With `CCCOC(=O)c1ccc(C(=O)OCCC)nc1`, the compound was classed as inactive.

On to `O=C(Nc1ccc([N+](=O)[O-])cc1Cl)c1cc(Cl)ccc1O`, for which the half-maximal activity concentration (AC50) is 1.06 µM (active).

For `CSC(=O)c1cccc2nnsc12`, the result was inactive.

For the compound `CC(=O)S[C@@H]1CC2=CC(=O)CC[C@]2(C)[C@H]2CC[C@@]3(C)[C@@H](CC[C@@]34CCC(=O)O4)[C@H]12`, the concentration at half-maximal activity (AC50) was 100 µM (active).

Turning to `CCCOC(=O)NCCCN(C)C`, the compound was classed as inactive.

Consider `O=C(O)C1(C(=O)Nc2ccc(Cl)cc2Cl)CC1`, for which the outcome was inactive.

Regarding `C=CCOC(Cn1ccnc1)c1ccc(Cl)cc1Cl` (stereo not given), the compound was called inactive.

In the case of `CCC(O)=C1C(=O)CC(C(=O)O)CC1=O` (stereo not given), the outcome was inactive.

Turning to `CCC(C)OC(=O)N1CCCCC1CCO` (stereo not given), the call was inactive.

For `O=C(c1ccccc1)C1CCCCC1`, the call was inactive.

Values taken from PubChem BioAssay (EPA / NIEHS).
